Screen size: about 320,000 compounds; about 2,100 (0.66%) were called active. Not shown: some 53% with an inconclusive outcome. Calls come from the whole dose curve; as a rule, active = well fitted inhibition curve with a large enough effect in the signal ratio, with a control signal flat (not every such curve was filed as active); inconclusive = small, poorly fitted or top-dose-only effect, or effect the other way, or a change in a side signal; inactive = flat fitted curve, though single readings scatter; the % refers to the signal ratio. Many of the other results were omitted from the sample, so actives are more common in it than they were.
Assay: qHTS Assay for Lipid Storage Modulators in Drosophila S3 Cells;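 for cell number change: cells counted by Cell Tracker Red CMTPX staining in the red channel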; for lipid storage change, negative = inhibition: % is set by controls: 0 for no effect and ±100 for the full control effect
Conditions: BODIPY lipid droplet fluorescence, 18-24 h, cells fed with added oleic acid; cell number change: measured here: cell count max response; series mostly up to 46.1 µM; lipid storage change, negative = inhibition: at the top concentration
In short: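 Drosophila S3 cells got compounds at several concentrations plus oleic acid (400 uM solution). Laser-scanning cytometry with 488 nm excitation read lipid droplets at 500-530 nm and cells at 575-640 nm. Percent activity was relative to 20 uM Triacsin C.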
Potency is the fitted concentration of half-maximal effect.

**Q.** With `CCCN(CC(=O)Nc1ccccc1C)C(=O)c1ccc(COc2ccccc2)cc1` as the compound, how does the “outcome” value read?
**A.** The value was “inactive”.

**Q.** For `CCC(NS(=O)(=O)c1cccs1)c1ccc(C)cc1` (configuration not stated), which Potency is on record?
**A.** Its Potency is 0.164 µM (active).

**Q.** And the cell number change?
**A.** Its cell number change is 13.3%.

**Q.** Which results are given for `O=C(CSCc1ccc(F)cc1)Nc1ccc(F)cc1`?
**A.** lipid storage change, negative = inhibition: 0.0604% (inactive); cell number change: 14.6%

**Q.** Which Potency does the source give for `O=C(COC(=O)c1cccc(C(=O)OCC(=O)NC2CCCCC2)n1)NC1CCCCC1` here?
**A.** Its Potency is 20.6 µM (active).

**Q.** And the cell number change?
**A.** Its cell number change is -17.1%.

**Q.** For `CCOCCCNCC(=O)NC1(C)C2CCC(C2)C1(C)C` (configuration not stated), which Potency is on record?
**A.** The Potency was 1.3 µM (active).

**Q.** And the cell number change?
**A.** The cell number change was -12.8%.

**Q.** Which results are given for `Cc1nn(-c2ccccc2)c(Cl)c1/C=C1/C(=N)N2N=C(C(C)C)SC2=NC1=O`?
**A.** lipid storage change, negative = inhibition: -3.97% (inactive); cell number change: 10.8%

**Q.** Which “lipid storage change, negative = inhibition” value does the source give for `CCOc1cc(C(=S)N2CCN(C)CC2)ccc1OCC(=O)N1CCOCC1` here?
**A.** Its value is 12.5% (inactive).

**Q.** And the cell number change?
**A.** Its cell number change is -0.877%.

**Q.** Which “lipid storage change, negative = inhibition” value does the source give for `COc1ccc(NC(=O)COC(=O)c2c3c(nc4ccccc24)CCCC3)cc1` here?
**A.** Its value is -1.44% (inactive).

**Q.** And the cell number change?
**A.** The cell number change was -10.5%.

**Q.** With `Cc1cc(=O)oc2cc(OC(C)C(=O)Nc3ccc(N4CCOCC4)cc3)ccc12` (configuration not stated) as the compound, how does the “outcome” value read?
**A.** The value was “inactive”.

**Q.** Which Potency does the source give for `CCC1(C(=O)OC)NC(c2ccco2)C2C(=O)N(c3ccc(C)cc3)C(=O)C21` (configuration not stated) here?
**A.** The Potency was 29.1 µM (active).

**Q.** What about the cell number change of the same compound?
**A.** Its cell number change is -0.0174%.

**Q.** Which results are given for `O=C(Cn1nnc2ccccc21)C1CC1`?
**A.** lipid storage change, negative = inhibition: 9.19% (inactive); cell number change: 7.3%

**Q.** For `O=C(Nc1cccc(-c2cccc(Cl)c2)c1)C1CCN(CC2CCOC2)CC1` (configuration not stated), which “lipid storage change, negative = inhibition” value is on record?
**A.** Its value is -4.19% (inactive).

**Q.** What about the cell number change of the same compound?
**A.** The cell number change was 26.5%.

**Q.** What does the source list for `Cc1sc(NC(=O)c2ccco2)c(C(c2cccnc2)N2CCCC2)c1C` (configuration not stated)?
**A.** lipid storage change, negative = inhibition: -15.8% (inactive); cell number change: -20.2%

**Q.** Which results are given for `O=C(O)c1ccccc1C(=O)NCCCn1ccnc1`?
**A.** lipid storage change, negative = inhibition: 6.83% (inactive); cell number change: 7.04%

**Q.** For `O=C(Nc1ccc(NC(=O)c2ccc(Cl)c(S(=O)(=O)N3CCOCC3)c2)cc1)c1ccccc1`, which “lipid storage change, negative = inhibition” value is on record?
**A.** Its value is 13.6% (inactive).

**Q.** Which “outcome” value does the source give for `CC(C)(C)c1ccc(OCc2nnc(SCC(N)=O)n2N)cc1` here?
**A.** The value was “inactive”.

**Q.** Which “lipid storage change, negative = inhibition” value does the source give for `O=C(Cc1ccccc1)Nc1nnc(-c2cccc([N+](=O)[O-])c2)s1` here?
**A.** Its value is 2.31% (inactive).

**Q.** And the cell number change?
**A.** Its cell number change is -4.06%.

**Q.** For `CN1CCc2c(sc(NC(=O)c3ccc(C(=O)c4ccccc4)cc3)c2C(N)=O)C1`, which “lipid storage change, negative = inhibition” value is on record?
**A.** The value was -25.9% (inactive).

**Q.** What about the cell number change of the same compound?
**A.** The cell number change was 0.647%.

**Q.** For `Cc1ccc(/C=C(\C#N)C(=O)NCc2ccco2)o1`, which “lipid storage change, negative = inhibition” value is on record?
**A.** The value was 4.22% (inactive).

**Q.** Which “lipid storage change, negative = inhibition” value does the source give for `S=c1[nH]nc(COc2ccc3ccccc3c2)o1` here?
**A.** The value was 7.14% (inactive).

**Q.** What about the cell number change of the same compound?
**A.** The cell number change was -7.51%.

**Q.** With `COc1ccccc1CNC(=O)c1oc2ccc(S(=O)(=O)N3CCCC3)cc2c1C` as the compound, how does the “lipid storage change, negative = inhibition” value read?
**A.** The value was -29.2% (inactive).

**Q.** For `COC(=O)c1ccc(-c2ccc(/C=N/N3C(=O)C4C5C=CC(CC5)C4C3=O)o2)cc1` (configuration not stated), which “lipid storage change, negative = inhibition” value is on record?
**A.** The value was -0.618% (inactive).

**Q.** And the cell number change?
**A.** Its cell number change is 10.1%.

**Q.** For `Cc1ccc(OCC(=O)OCC(=O)Nc2sccc2C(N)=O)cc1C`, which “lipid storage change, negative = inhibition” value is on record?
**A.** The value was 4.32% (inactive).

**Q.** And the cell number change?
**A.** Its cell number change is -3.96%.

**Q.** Which “lipid storage change, negative = inhibition” value does the source give for `Cc1ccc(-c2nc3ccccc3[nH]2)cn1` here?
**A.** The value was -2.7% (inactive).

**Q.** And the cell number change?
**A.** The cell number change was 10.6%.

**Q.** What does the source list for `Cc1cccc(N2CCN(S(=O)(=O)c3ccc4c(c3)CCCN4C(=O)C3CCC3)CC2C)c1` (configuration not stated)?
**A.** lipid storage change, negative = inhibition: 6.82% (inactive); cell number change: -10.2%

**Q.** Which results are given for `COc1cc(OC)c2ccc(=O)oc2c1C(CCN1CCCC1)c1ccc(N(C)C)cc1` (configuration not stated)?
**A.** lipid storage change, negative = inhibition: 0.139% (inactive); cell number change: 0.759%

**Q.** With `COc1ccc(NC(=O)COC(=O)Cc2cccs2)cc1OC` as the compound, how does the “lipid storage change, negative = inhibition” value read?
**A.** The value was 24.7% (inactive).

**Q.** And the cell number change?
**A.** The cell number change was -0.769%.

**Q.** Which Potency does the source give for `O=C(N[C@@H](Cc1ccccc1)C(=O)OCc1ccccc1)c1nc[nH]c1C(=O)N[C@@H](Cc1ccccc1)C(=O)OCc1ccccc1` here?
**A.** Its Potency is 3.26 µM (active).

**Q.** For `CCOC(=O)C1CCCN(C(=O)Cc2ccc(C)cc2)C1` (configuration not stated), which “lipid storage change, negative = inhibition” value is on record?
**A.** The value was -0.343% (inactive).

**Q.** What about the cell number change of the same compound?
**A.** Its cell number change is 14.8%.

**Q.** With `Cc1nn(CC(=O)NCc2cccnc2)c(C)c1[N+](=O)[O-]` as the compound, how does the “outcome” value read?
**A.** Its value is “inactive”.

**Q.** And the cell number change?
**A.** Its cell number change is 15.3%.

**Q.** Which “lipid storage change, negative = inhibition” value does the source give for `Cc1cc(Cl)ccc1NC(=S)NCc1ccco1` here?
**A.** Its value is -3.05% (inactive).

**Q.** And the cell number change?
**A.** The cell number change was -9.3%.

**Q.** Which “lipid storage change, negative = inhibition” value does the source give for `CC(C)(C)N(Cc1ccccc1)C(=O)COC(=O)CNS(=O)(=O)c1ccc2ccccc2c1` here?
**A.** Its value is 4.49% (inactive).

**Q.** What about the cell number change of the same compound?
**A.** The cell number change was -5.96%.

**Q.** Which results are given for `C/C(=N\NC(=O)c1ccc(Cl)cc1)c1cccc(NC(=O)c2cccnc2)c1`?
**A.** lipid storage change, negative = inhibition: 12.1% (inactive); cell number change: 13.4%

**Q.** What does the source list for `CCOc1cc(/C=C2\SC(=N)N(c3nonc3N)C2=O)ccc1OCC(N)=O`?
**A.** lipid storage change, negative = inhibition: -17.3% (inactive); cell number change: 1.49%

**Q.** Which results are given for `CCOC(=O)c1sc(N2N=C(C)/C(=C\c3ccc(OCC(=O)OC)cc3)C2=O)nc1C`?
**A.** lipid storage change, negative = inhibition: -3.19% (inactive); cell number change: 0.316%

**Q.** Which results are given for `CCOc1ccccc1C(=O)Nc1ccc2nc3n(c(=O)c2c1)CCCCC3`?
**A.** Potency: 1.64 µM (active); cell number change: -27.2%

**Q.** For `Cc1ccccc1NC(=O)C(C)Sc1nnc(-c2ccncc2)n1CC1CCCO1` (configuration not stated), which Potency is on record?
**A.** Its Potency is 2.31 µM (active).

**Q.** What about the cell number change of the same compound?
**A.** The cell number change was 3.95%.

**Q.** For `CCOc1ccc(/C=C/C2=Cc3c(sc(NC(=O)CSc4n[nH]c(N)n4)c3C#N)C(C)(C)C2)cc1`, which Potency is on record?
**A.** The Potency was 14.6 µM (active).

**Q.** And the cell number change?
**A.** Its cell number change is -29.6%.

**Q.** What does the source list for `CCOc1ccccc1NC(=O)C(c1ccccc1)N1CCN(C(=O)c2ccco2)CC1` (configuration not stated)?
**A.** lipid storage change, negative = inhibition: 9.01% (inactive); cell number change: -20.1%

**Q.** With `Cc1cc(SCC(=O)Nc2cccc(S(N)(=O)=O)c2)c(C)cc1Br` as the compound, how does the “lipid storage change, negative = inhibition” value read?
**A.** The value was -2.43% (inactive).

**Q.** What about the cell number change of the same compound?
**A.** Its cell number change is 15.2%.

**Q.** Which results are given for `CC(C)=C1C2CCC1C(C(=O)NCc1ccccc1)C2C(=O)O` (configuration not stated)?
**A.** Potency: 25.9 µM (active); cell number change: -4.67%

**Q.** Which results are given for `CC(NC(=O)CSc1n[nH]c(=O)n1C1CC1)C12CC3CC(CC(C3)C1)C2` (configuration not stated)?
**A.** outcome: inactive; cell number change: 7.42%

**Q.** For `COc1ccccc1CN(C)C(=O)CN1C(=O)c2ccccc2C1=O`, which “outcome” value is on record?
**A.** The value was “inactive”.

**Q.** What about the cell number change of the same compound?
**A.** The cell number change was 14.5%.

**Q.** Which “lipid storage change, negative = inhibition” value does the source give for `NC(=O)C(Cc1ccccc1)N1C(=O)c2ccccc2C1=O` (configuration not stated) here?
**A.** The value was -19.5% (inactive).

**Q.** What about the cell number change of the same compound?
**A.** Its cell number change is -7.43%.

**Q.** With `O=C(CN1C(=O)COc2ccccc21)N1CCCc2ccccc21` as the compound, how does the “lipid storage change, negative = inhibition” value read?
**A.** The value was -23.7% (inactive).

**Q.** What about the cell number change of the same compound?
**A.** Its cell number change is 11.3%.

**Q.** With `O=C(O)CCCC(=O)Nc1ccc(N=Nc2ccccc2)cc1` as the compound, how does the “lipid storage change, negative = inhibition” value read?
**A.** The value was 0.135% (inactive).

**Q.** And the cell number change?
**A.** Its cell number change is 17%.

**Q.** With `Cc1cc(=O)oc2c3c(cc(OCC(=O)N4CCC(C(=O)O)CC4)c12)OC(C)(C)CC3` as the compound, how does the “lipid storage change, negative = inhibition” value read?
**A.** Its value is -0.64% (inactive).

**Q.** And the cell number change?
**A.** Its cell number change is 22.1%.

Source: PubChem BioAssay AID2685 (National Center for Advancing Translational Sciences (NCATS), 2010)
